Here are results for 50 molecules from PubChem BioAssay AID1345083 (National Center for Advancing Translational Sciences (NCATS), 2018).

The structures appear in SMILES notation. Screen size: about 94,000 compounds; about 6,200 (6.6%) were called active. About 31% were inconclusive and are not listed. What follows is part of a selection rich in actives, with near analogues and random picks from the rest. Values without a mark were called inactive. Calls come from the whole dose curve; as a rule, active = well fitted inhibition curve with a large enough effect; inconclusive = small, poorly fitted or top-dose-only effect; inactive = flat fitted curve, though single readings scatter.
% is set by controls: 0 for no effect and ±100 for the full control effect; potency is the fitted concentration of half-maximal effect.

The assay can be described thus: Cytotoxic Profiling in HEK 293 Cell Line of Diverse Libraries Using Quantitative High-Throughput Screening. Note: nearly all actives have a fitted effect of over 60% in size. The conditions noted are these: HEK 293 viability, ATP luminescence (CellTiter-Glo), 48-72 h; series mostly up to 115 µM; activity change, negative = cytotoxicity: at the top concentration. In outline: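 CellTiter-Glo luminescence (cellular ATP) was read after 48 or 72 hr of compound exposure at 37 degree Celsius. Cells were HEK 293 plated at 250 cells/well.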
For orientation: ATP-based viability assays read luminescence as a measure of living cells.
For `CCCCc1ccc(NC(=O)Cn2ccn3nc(-c4ccc(F)cc4)c(CO)c3c2=O)cc1`, the “activity change, negative = cytotoxicity” value is -0.406%. Still for that read-out and setting: as for `CC(C)C(=O)N1CC(n2cc(COc3ccc(F)cc3)nn2)C1`, the figure is 3.3%; as for `O=C(NCCc1nc(-c2ccccc2)cs1)C1NCCc2[nH]cnc21` (stereo not given), 1.73%; as for `O=C1CCN(C(=O)[C@@H](Cc2ccccc2)NS(=O)(=O)c2cccc3cccnc23)CCOCCN1`, 1.59%. For `COc1ccc(-c2cc(N3CCCC(NC(=O)c4ccsc4)C3)n[nH]2)cc1` (stereo not given), the Potency is 35.5 µM (active). For the molecule `CN1C(=O)C(CC(=O)NCc2ccccc2F)Sc2ncccc21` (stereo not given), the “activity change, negative = cytotoxicity” value is 25.8%. On to `Cc1ccc(C(=O)N2C[C@H]3CN(C4CCOCC4)C[C@@]3(C(=O)O)C2)cc1`, for which the “activity change, negative = cytotoxicity” value was -3.71%. The same measure, in the same setting: with `O=C1CCCCC(CNC(=O)c2ccncc2)N1` (stereo not given) the figure was 3.78%. `Cc1ccc(CN2CCOC[C@H]2c2ncc(-c3cccc(F)c3)[nH]2)cc1`: the Potency was 70.8 µM (active). Turning to `COc1ccc(CN2CCc3ncc(C(=O)NCCOc4ccccc4)n3CC2)cn1`, the “activity change, negative = cytotoxicity” value is -25.6% [at 172 µM]. As for `O=C(NCc1cccc(C(F)(F)F)c1)c1nn(CCOc2ccccc2)c2c1CNCC2`, the Potency is 28.2 µM (active). Consider `CN1[C@@H](CCC(=O)N2CCN(c3ccccn3)CC2)CNC(=O)[C@@H]2[C@H]1CCN2Cc1csnn1`, for which the “activity change, negative = cytotoxicity” value is 1.42%. Take `CN1CC(C(=O)NCc2ccccc2)NC1=O` (stereo not given): the “outcome” value is “inactive [at 172 µM]”.

In the case of `CN1CCN(C(=O)c2nc3sccn3c2-c2ccc(F)cc2)CC1`, the “activity change, negative = cytotoxicity” value was -3.39%. Same read-out and setting: with `CC(=O)N1CCC(Oc2ccc(Cl)cc2C(=O)N2CCN(CC3CC3)CC2)CC1` the figure was -0.051%. Consider `O=C(N1CCCC1c1nc(CCOCC2CC2)no1)C1(c2ccccc2)CC1` (stereo not given), for which the “activity change, negative = cytotoxicity” value was -12.4%.

With `COc1ccc(NC(=O)Cn2c(C)ccc(NS(=O)(=O)c3ccccc3)c2=O)cc1`, the “activity change, negative = cytotoxicity” value was -11.2%. On the same count and under the same terms, with `COc1ccccc1C(=O)N1CCC(n2cnnc2C2CC2)CC1` the figure was -2.05%; with `CC(C)CCN1CCC2(CC1)C(=O)NCN2Cc1ccc(Cl)cc1`, 1.53%. The same measure, in the same setting: as for `c1cc2c(cc1-c1n[nH]c(C3CCOCC3)n1)OCO2`, the figure is 4.32%; as for `O=C(NCc1ccncc1)C1CCN(C(=O)N2CC3CC(C2)[C@H]2CCCC(=O)N2C3)CC1` (stereo not given in full), 6.44%; as for `COc1ccc(N2CC(COc3ccccc3)Oc3ncccc3[S+]2(=O)[O-])cc1` (stereo not given), -26% [at 57.5 µM]. Same read-out and setting: as for `O=C(c1cccc(Cl)c1)N1CCC(C(=O)N2CCCC(c3nc4ccncc4[nH]3)C2)CC1` (stereo not given), the figure is 1.44%. As for `CC1(C(=O)O)CCN(C(=O)C2CCCC2)CC1`, the “activity change, negative = cytotoxicity” value is 4.11% [at 230 µM]. The same measure, in the same setting: with `O=C(c1cccnc1)N1C[C@@H](F)[C@@H](OCc2nc3ccc(C(F)(F)F)cc3[nH]2)C1` the figure was -27.9% [at 172 µM]; with `O=C(c1ccccc1Cl)N1CCN(C(=O)c2nc3cccnc3n(Cc3ccccc3)c2=O)CC1`, -4.8%. `O=C(c1ccc2c(c1)N(C(=O)c1ccccc1)CC2)N1CCN(c2ccc(Cl)cc2)CC1`: the Potency is 31.6 µM (active).

On to `COc1ccc(CC(=O)NC2CCCc3c2[nH]c2ccccc32)cc1` (stereo not given), for which the Potency was 35.5 µM (active). Turning to `CCc1ocnc1C(=O)NC1CC(c2cc(N3CCC(O)C3)ncn2)C1` (stereo not given), the outcome was inactive. For the molecule `C#CCNC(=O)C1CCc2nnc(-c3ccccc3OC)n21` (stereo not given), the “activity change, negative = cytotoxicity” value is -6.52%. The same measure, in the same setting: as for `Cc1noc(C)c1-c1cc(-c2cncnc2)cn2cncc12`, the figure is -2.72% [at 230 µM]. On to `O=C(NCc1c[nH]c2ncccc12)c1ccccc1F`, for which the “activity change, negative = cytotoxicity” value was -18.3% [at 172 µM]. For the molecule `COCCn1c(C)cc(C(=O)N2CCCC(c3[nH]ccc3C(N)=O)C2)c1C` (stereo not given), the “activity change, negative = cytotoxicity” value is -7.44%. On to `O=C(c1ccc2cc[nH]c2c1)N1CCCN(c2cc(-c3ccc(Cl)cc3)[nH]n2)CC1`, for which the Potency was 39.8 µM (active). On to `O=C(N1CCC(Cc2nc(-c3ccccc3)n[nH]2)C1)C1(c2ccccc2)CC1` (stereo not given), for which the Potency is 44.7 µM (active).

As to `COc1ccc(CN2CCC3(CC2)CC(=O)c2ccc(Cl)cc2O3)cc1`, the Potency is 39.8 µM (active). For `CC(=O)N1CCC(N[C@H]2C[C@@H](Cc3cc(CN(C)c4ccccc4)on3)C2(C)C)CC1`, the Potency was 70.8 µM (active). With `CCN1CC2(CCN(C(=O)[C@H]3Cc4ccccc4CN3)CC2)CC1=O`, the “activity change, negative = cytotoxicity” value was -15%. On the same count and under the same terms, with `Cc1nc(C)c(C(=O)N2CCC3(CC2)CC(N2CCCC2)CCO3)s1` (stereo not given) the figure was 0.51%. For the molecule `CCNC(=O)c1noc(-c2ccc[nH]c2=O)n1`, the molecule was called inactive.

Regarding `Cc1cccc(OCCc2noc(C3CCCN(Cc4ccccc4C#N)C3)n2)c1` (stereo not given), the Potency was 89.1 µM (active). For `Cn1nccc1C(=O)N1CCCCCNC(=O)[C@@H]2CCC[C@@H]21`, the “activity change, negative = cytotoxicity” value was 1.85%. On the same count and under the same terms, with `O=C(C1CCCO1)N1CCC2(CC1)NCCc1c2[nH]c2ccccc12` (stereo not given) the figure was -4.46%. With `CC(c1cccs1)N(C)Cc1ccncc1` (stereo not given), the “activity change, negative = cytotoxicity” value is -4% [at 172 µM]. On to `CN(C)CCN(C)C(=O)c1ccc2c(c1)NC(C)(COc1ccc3[nH]ccc3c1)CO2` (stereo not given), for which the Potency was 112 µM (active). In the case of `Cn1nnc(-c2ccc(C(=O)N[C@H]3C[C@@H]4OCC[C@H]34)cc2)n1`, the “activity change, negative = cytotoxicity” value was -8.99%. In the case of `CO[C@H]1C(=O)N(C2CCN(S(=O)(=O)c3c(C)nn(C)c3C)CC2)[C@H]1c1ccncc1`, the “activity change, negative = cytotoxicity” value is -4.47%. On the same count and under the same terms, with `O=C(Nc1ccc(F)cc1)c1ccc2nc(-c3cccnc3)oc2c1` the figure was -10.8% [at 172 µM]. Regarding `C#CCNC(=O)CC[C@H]1CNC(=O)[C@@H]2[C@@H](CCN2Cc2ccc(N(C)C)cc2)N1C`, the “activity change, negative = cytotoxicity” value was -24.8% [at 172 µM]. As for `COc1ccccc1CNC(=O)c1nn(CC2CC2)c2c1CNCC2`, the “activity change, negative = cytotoxicity” value was -11%.
